Assay outcomes (PubChem)
Hits are enriched below; roughly 6.7% of the tested compounds scored in any of these assays.
BoNT-F LC inh = blocks Botulinum neurotoxin F light chain protease; Multiplex microsphere protease cleavage assay, flow cytometry; inhibition, % at 10 µM; 360,000 tested, 0.22% active; AID 588497; in the data active = inhibition above about 35%, passing the limit was not always enough; inconclusive = no clear call, values can overlap the other calls
Anthrax LF prot = blocks Bacillus anthracis lethal factor protease; P15917; multiplex microsphere protease cleavage assay, LF; inhibition, % at 10 µM; 360,000 tested, 0.12% active
Bead autofluor = flagged as autofluorescent in microsphere protease counterscreen | compound autofluorescence counterscreen, microsphere flow cytometry; active compounds read high | fluorescence intensity (test concentration not listed) | 360,000 tested, 3.1% active | AID 624483; in the data active = fluorescence intensity above about 16000; inconclusive = no clear call, values can overlap the other calls
GDH-TPI inh = inhibits GDH-TPI coupling enzymes, artifact for Mtb FBA screen; GDH-TPI coupled enzyme counterscreen, NADH absorbance; inhibition, % at 4.8 µM; 360,000 tested, 1.2% active; AID 588335; in the data active = inhibition above about 30%
Mtb FBA inh = inhibitors of M. tuberculosis fructose-bisphosphate aldolase | P9WQA3 | purified M. tuberculosis FBA, fluorescence read-out | inhibition, % at 1 µM | 360,000 tested, 2.3% active; in the data active = inhibition above about 27%
Target sequence (P9WQA3 whole entry, looked up): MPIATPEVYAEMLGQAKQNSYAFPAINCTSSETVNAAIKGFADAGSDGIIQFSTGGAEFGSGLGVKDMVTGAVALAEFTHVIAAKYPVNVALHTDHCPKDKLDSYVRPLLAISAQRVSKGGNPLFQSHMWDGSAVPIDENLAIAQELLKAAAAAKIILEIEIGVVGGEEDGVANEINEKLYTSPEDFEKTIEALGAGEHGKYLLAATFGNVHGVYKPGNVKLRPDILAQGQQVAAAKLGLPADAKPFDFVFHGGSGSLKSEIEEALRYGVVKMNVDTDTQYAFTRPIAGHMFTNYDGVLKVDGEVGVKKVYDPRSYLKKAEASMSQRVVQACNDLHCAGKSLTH
BoNT A protease = inhibitors of Botulinum neurotoxin A light chain protease. inhibition, % at 10 µM. 360,000 tested, 0.17% active. multiplex microsphere protease substrate cleavage, flow cytometry
Each line names hits and unclear results; the compound was inactive in the other large screens. Rule as the data show it, unless noted: active = inhibition above about 30%; inconclusive = no clear call, values can overlap the other calls; inactive = below that.

CN(C)c1ccc(/C=C(/NC(=O)c2ccccc2)C(=O)NCCCn2ccnc2)cc1	GDH-TPI inh 33
O=C1CC(C(=O)Nc2ccc(Br)cc2)S/C(=N\N=C\c2ccco2)N1 (stereo not drawn)	GDH-TPI inh 52
O=C(CSc1ccccc1)N1CCN(c2ccccn2)CC1	none
O=C(Nc1cccc(S(=O)(=O)N2CCCC2)c1)c1cccc(S(=O)(=O)N2CCOCC2)c1	none
N#C/C(=C/c1ccc(N2CCCCC2)o1)C(=O)Nc1ccc(Cl)cc1	BoNT-F LC inh 36, Bead autofluor 17947
O=C(NC1=NCCS1)c1cc2ccccc2o1	Bead autofluor 20997
CC(C)(C)c1ccc(C(=O)NCc2cccnc2)cc1	none
COC(=O)c1cnc2ccccc2n1	none
O=C(Nc1sc2c(c1-c1nc3ccccc3[nH]1)CCCC2)C1CCCC1	none
CCN(CC)Cc1c(O)ccc2cc(-c3nc4ccccc4n3C)c(=O)oc12	Mtb FBA inh active
CCCNC(=O)Cn1cnc2sc(C(=O)N3CCN(c4ccc(F)cc4)CC3)c(C)c2c1=O	Bead autofluor 20571
CC(=O)Nc1ccc(/C=N/NC(=O)c2cc3ccccc3nc2C)cc1	none
Cc1nn(Cc2ccccc2)c(Cl)c1/C=N/NC(=O)c1cccnc1	none
Cc1cccc(OCCCc2c(C)n[nH]c2C)c1	Bead autofluor 22053, BoNT A protease inconclusive
Cc1nc(SCC(=O)c2ccc(Cl)cc2)c([N+](=O)[O-])[nH]1	Bead autofluor 24383, BoNT A protease inconclusive
Cn1nnnc1SCCNCc1ccccc1OCc1ccc(Cl)cc1	none
COc1ccc(CC(=O)Nc2ccc(S(=O)(=O)Nc3ncccn3)cc2)cc1OC	none
Cc1sc2ncn(CC(=O)NCc3ccccc3)c(=O)c2c1C	none
O=C1C2CC=CCC2C(=O)N1c1n[nH]c(CCc2ccccc2)n1 (stereo not drawn)	Bead autofluor 18666, BoNT A protease inconclusive
O=C(/C=C/c1cccc([N+](=O)[O-])c1)NCc1cccnc1	none
CN(C)c1ccc(C2=NOC(CN3C(=O)c4ccccc4S3(=O)=O)C2)cc1 (stereo not drawn)	none
O=C(CCSc1nnc(-c2ccccc2)o1)N1CCOCC1	none
CCc1onc(C)c1C(=O)Nc1ccc(N2CCOCC2)cc1	none
O=[N+]([O-])c1ccc(Cl)cc1N1CCCCC1	none
CCc1nnc(NC(=O)C2CCCCC2)s1	Bead autofluor 22291
O=c1[nH]c2ccc(S(=O)(=O)N3CCC(Cc4ccccc4)CC3)cc2o1	none
CCOC(=O)C1=C(N)Oc2cc(C)oc(=O)c2C12C(=O)N1c3c(cccc32)C(C)=CC1(C)C (stereo not drawn)	Bead autofluor 21518
O=C(CCS(=O)(=O)Cc1ccccc1F)N1CCc2ccccc2C1	none (no result: BoNT-F LC inh, Anthrax LF prot, Bead autofluor, BoNT A protease)
CS(=O)(=O)N1CCN(C(=O)c2ccc(Br)s2)CC1	Bead autofluor 20324
CCCCc1nnc(NC(=O)C(C)Sc2nc(N)cc(=O)[nH]2)s1 (stereo not drawn)	Bead autofluor 21210
COc1cc(/C=N/N(C)C)cc(Br)c1O	GDH-TPI inh 32.3
CCN(CC)C(=O)c1cc(-c2ccccc2OC)on1	none
N#Cc1c(N2CCNCC2)nc(-c2ccco2)c2c1CCCC2	none (no result: BoNT-F LC inh, Anthrax LF prot, Bead autofluor, BoNT A protease)
CCOC(=O)C1(CCOC)CCN(Cc2ccncc2)CC1	none
COc1cc(NC(=O)Nc2cccc(Cl)c2)c(C(=O)O)cc1OC	Mtb FBA inh 145.7
N#Cc1c(-c2ccc(F)cc2)nc2n(c1=O)CCS2	Bead autofluor 22077
CCOC(=O)C1CCCN(CCC(=O)Nc2c(C(=O)OC)[nH]c3cc(OC)ccc23)C1 (stereo not drawn)	Bead autofluor 19014, BoNT A protease inconclusive
COc1cccc(C2=CC(c3ccc(N(C)C)cc3)n3nnnc3N2)c1 (stereo not drawn)	Bead autofluor 16376
O=C(c1ccc(S(=O)(=O)Nc2ccccc2F)cc1)N1CCCC1	none (no result: BoNT-F LC inh, Anthrax LF prot, Bead autofluor, BoNT A protease)
O=[N+]([O-])c1nn(-c2cccc(Cl)c2)n(O)c1=NCc1cccnc1	BoNT-F LC inh 35
Cc1sc(NC(=O)C2CCCCC2C(=O)O)c(C(N)=O)c1C (stereo not drawn)	Bead autofluor 23098
Cc1cc(C)nc(SCC(=O)c2c(N)n(C)c(=O)n(C)c2=O)n1	Bead autofluor 23309, BoNT A protease inconclusive
CC(=O)c1c(N2CCCCC2)nc(=S)n(Cc2ccccc2)c1C	none
COc1ccccc1N1CCN(Cc2ccc(Br)o2)CC1	Bead autofluor 22305
O=C(C1COc2ccccc2O1)N1CCCC1 (stereo not drawn)	Bead autofluor 20678, BoNT A protease inconclusive
O=C1CCCN1CC(O)CS(=O)(=O)c1ccc(Cl)cc1 (stereo not drawn)	Bead autofluor 22765
O=[N+]([O-])c1ccc(/C=[N+](\[O-])[C@@H]2CCCC[C@@H]2/[N+]([O-])=C/c2ccc([N+](=O)[O-])o2)o1	GDH-TPI inh 34
Cc1cc(C)n(-c2nc3ccccc3c(=O)n2OCc2ccc(Cl)cc2)n1	Bead autofluor 22331, BoNT A protease inconclusive
Cc1nc(C(=O)Nc2cc(Cl)ccc2Cl)nn1-c1cc(OC(C)C)c(Cl)cc1Cl	Bead autofluor 24341
Cn1cccc1Cc1nnc(SCC(=O)Nc2ccc3c(c2)OCCO3)n1-c1ccc(F)cc1	none
CCOC(=O)N1CCN(c2nc3ccccn3c(=O)c2C=O)CC1	none
Cc1ccc(CCNC(=O)CCS(=O)(=O)c2ccc3nc(C)sc3c2)cc1	none
CCOC(=O)/C(=C/C=C1\Sc2cc(OCC)c(OCC)cc2N1CC)C(C)=O	BoNT-F LC inh 44, Bead autofluor 23889
O=C(Nc1ccon1)c1cc2ccccc2oc1=O	Bead autofluor 20901
Oc1ccc(/C=N/Nc2ccc(Cl)nn2)cc1O	GDH-TPI inh 32
CCn1c(CSc2nc(C)cc(C)n2)nnc1SCC(=O)Nc1nc(-c2ccccc2)cs1	Bead autofluor 16261
O=C(O)C1CCN(C(=O)COc2ccc3c(c2)oc(=O)c2ccccc23)CC1	Mtb FBA inh 138
COC(=O)CCC(=O)NNC(=O)c1cccc(Br)c1	none
Cc1cc(N/N=C/c2ccc(O)cc2O)nc(-n2nc(C)cc2C)n1	GDH-TPI inh 36
C/C(=N\NC(=O)c1cccc(S(=O)(=O)N2CCOCC2)c1)c1cc2ccccc2o1	GDH-TPI inh 52.5
COc1cc(CN2CCc3c([nH]c4ccccc34)C2)cc(OC)c1	Bead autofluor 18016
CC(=O)Nc1ccc(NC(=O)CSc2nc3c([nH]c4ccccc43)c(=O)n2-c2ccccc2F)cc1	none
Cc1cc(=O)oc2cc(NC(=O)c3cc(F)ccc3F)ccc12	none
COc1ccc(C2=NO[C@@H]3C(=O)N(C4CCCCC4)C(=O)[C@H]23)cc1OC	Bead autofluor 22002
CCN(CC(=O)NCc1ccc(Cl)cc1)CC(=O)Nc1ccc(C(N)=O)cc1	none
Cc1ccc(CNC(=O)c2cc3c(=O)n4ccccc4nc3n(CC3CCCO3)c2=N)cc1 (stereo not drawn)	Mtb FBA inh active
Cc1cc(CC(C)C)n(-c2nc3ccccc3c(=O)n2OCc2ccccc2)n1	Bead autofluor 23326, BoNT A protease inconclusive
